Laboratory results as given in PubChem BioAssay (NCATS).
Results filed as inconclusive are left out. Calls of active or inactive are those of the source. Calls come from the whole dose curve; as a rule, active = well fitted inhibition curve with a large enough effect; inconclusive = small, poorly fitted or top-dose-only effect; inactive = flat fitted curve, though single readings scatter.

Assay: BET inhibitor-based combinations targeting novel dependencies in MECOM-rearranged (r) AML: AML-194 cell line (AID 2202237; note: nearly all actives have a fitted effect of over 40% in size;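 for viability (% of control): plate controls were vehicle wells for no effect and wells without cells for full effect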)
Settings: AML-194 (MECOM-r AML) viability, CellTiter-Glo, 48 h; series mostly up to 46 µM; viability (% of control): at the top concentration
Source text: Ecotropic viral insertion site 1 (EVI1) is located on chromosome 3q26.2 as part of the MECOM (MDS and EVI1 complex) locus. Under normal hematopoiesis, EVI1 is a regulator of hematopoietic stem cell maintenance and self-renewal and EVI1 levels decrease as the cells differentiate. In approximately 5-10% of de novo acute myeloid leukemia (AML) EVI1 is aberrantly expressed, including Chromosomal inv(3)(q21;q26.2) or t(3;3)(q21;q26.2) alterations (MECOM-r) that account for about 50% of AML with EVI1 overexpression 31. AMLs with high levels of EVI1 have a poor prognosis and an overall survival time averaging between 10-14 months. EVI1 overexpression confers resistance in leukemia cells, highlighting the need to develop new targeted therapies for EVI1 overexpressing AMLs.
Here, we performed an unbiased chemical drug screening by evaluating the single agent activity of a collection of 2,480 oncology-focused, approved and investigational drugs (NCATS Mechanism Interrogation Plates, MIPE v5.0) against a panel of seven AML cell lines. These included four MECOM-r cell-lines (AML-191, AML-194, UCSD-AML1 and HNT-34) and three non-MECOM-r AMLs (MV4-11, OCI-AML3 and SET-2). Exploiting the mechanistic redundancy built in the library, we identified target-level sensitivities in MECOM-r AML cells and relative activity as compared to other AML subtypes.
A collection of 2480 mechanistically annotated dugs (MIPE v5.0) was used to screen four 3q26.2 rearranged AML cell lines and three non-3q26.2 rearranged AML cell lines. This library purposely exploits redundancy by including multiple inhibitors of key onco-targets, while simultaneously encompassing mechanistic diversity, targeting more than 800 distinct mechanisms of action. Briefly, cells were seeded in 5 uL of growth media using a Multidrop Combi dispenser into 1536 well white polystyrene tissue culture treated plates (Corning) at a density of 500cells/well. For each cell-line, for each of the 2480 drugs in MIPE v5.0 library, an 11-point dose curve was generated via a 1536 pin-tool. Plates were incubated for 48 hr at standard incubator conditions, covered by a stainless steel gasketed lid to prevent evaporation. Cell viability was determined by luminescence based, Cell Titer Glo assay (Promega). In detail, 3 uL of Cell Titer Glo were added to each well and plates were incubated at room temperature for 15 min with a stainless-steel lid in place. Luminescence readings were taken using a Viewlux (PerkinElmer) with a 2 s exposure time per plate. Compound dose-response curves were normalized to DMSO and empty well controls on each plate. Quantitative drug activity data from dose-response curves was determined utilizing area Under the Curve (AUC) and Z-transformed AUC (Z-AUC, a mean-centering transformation applied to each individual cell-line screened).
Potency is the fitted concentration of half-maximal effect.

SMILES | viability (% of control) | Potency
CCN(CC)C(=O)c1ccc(C2=CC3(CCNCC3)Oc3cccc(O)c32)cc1 | 93.8% (inactive) | –
COc1ccc(N(C(=O)Oc2c(C)cccc2C)c2ccnc(Nc3ccc(N4CCN(C)CC4)cc3)n2)c(OC)c1 | 96.4% (inactive) | –
CCc1c(C(=O)C(N)=O)c2c(OCC(=O)O)cccc2n1Cc1ccccc1 | 111% (inactive) | –
CN1C(=O)COc2c(C(=O)NC3CN4CCC3CC4)cc(Cl)cc21 (stereo not given) | 114% (inactive) | –
C[C@]12COC(=O)C[C@@H]1CC[C@@H]1[C@@H]2CC[C@@]2(C)[C@H]1CC[C@]2(C)O | 98.8% (inactive) | –
O=C(N[C@H]1CN2CCC1CC2)c1ccc(Cl)cc1 | 107% (inactive) | –
Cc1ccccc1-n1c(Cn2cnc3c(N)ncnc32)nc2cccc(C)c2c1=O | 106% (inactive) | –
CN(C)NC(=O)CCC(=O)O | 105% (inactive) | –
CC1(C)CC(O)CC(C)(C)N1O | 113% (inactive) | –
O=S(=O)(F)Cc1ccccc1 | 104% (inactive) | –
O=c1[nH]c2ccc(Cl)cc2c(N[C@@H]2CN3CCC2CC3)c1-c1nc2ccccc2[nH]1 | – | 332 nM (active)
CSCC[C@@H](NC(=O)[C@@H](Cc1ccccc1)NC(=O)CNC(=O)CNC(=O)[C@@H](N)Cc1ccc(O)cc1)C(=O)O | 120% (inactive) | –
C[C@]12Cc3cn[nH]c3C[C@@H]1CC[C@@H]1[C@@H]2CC[C@@]2(C)[C@H]1CC[C@]2(C)O | 106% (inactive) | –
CC1(C)CC[C@]2(NC(=O)C(C)(F)F)CC[C@]3(C)[C@H](C(=O)C=C4[C@@]5(C)C=C(C#N)C(=O)C(C)(C)[C@@H]5CC[C@]43C)[C@@H]2C1 | – | 1860 nM (active)
O=c1[nH]c2ccccc2n1C1CCN(Cc2ccc(-c3[nH]c4cc5ncnc5cc4nc3-c3ccccc3)cc2)CC1 | – | 20900 nM (active)
CC(C)[C@]12O[C@H]1[C@@H]1O[C@@]13[C@@]1(C)CCC4=C(COC4=O)[C@@H]1C[C@@H]1O[C@@]13C2=O | – | 332 nM (active)
O=C(Oc1ccc([N+](=O)[O-])cc1)N1CCC(C(O)(c2ccc3c(c2)OCO3)c2ccc3c(c2)OCO3)CC1 | 106% (inactive) | –
N#CC(O[C@@H]1O[C@H](CO[C@@H]2O[C@H](CO)[C@@H](O)[C@H](O)[C@H]2O)[C@@H](O)[C@H](O)[C@H]1O)c1ccccc1 (stereo not given in full) | 96.8% (inactive) | –
CN(C)[C@@H]1C(=O)C(C(N)=O)=C(O)[C@@]2(O)C(=O)C3=C(O)c4c(O)cccc4[C@@](C)(O)[C@H]3C[C@@H]12 | 82.1% (inactive) | –
CN(C)[C@@H]1C(=O)C(C(N)=O)=C(O)[C@@]2(O)C(=O)C3=C(O)c4c(O)cccc4[C@@](C)(O)[C@H]3[C@H](O)[C@@H]12 | 108% (inactive) | –

SMILES | viability (% of control) | Potency
O=C(O)CNC(=O)c1c(O)c2ccccc2n(Cc2ccccc2)c1=O | 106% (inactive) | –
C[C@@H]1CC[C@@]2(OC1)O[C@H]1C[C@H]3[C@@H]4CC=C5C[C@@H](O[C@@H]6O[C@H](CO)[C@@H](O[C@@H]7O[C@@H](C)[C@H](O)[C@@H](O)[C@H]7O)[C@H](O)[C@H]6O[C@@H]6O[C@@H](C)[C@H](O)[C@@H](O)[C@H]6O)CC[C@]5(C)[C@H]4CC[C@]3(C)[C@H]1[C@@H]2C | – | 8330 nM (active)
Cc1[nH]nc2ccc(-c3cncc(OC[C@@H](N)Cc4c[nH]c5ccccc45)c3)cc12 | – | 934 nM (active)
CCCN1CCO[C@@H]2c3cc(O)ccc3OC[C@H]21 | 90.6% (inactive) | –
CC(C)[C@]12O[C@H]1[C@@H]1O[C@]13[C@]1(O[C@H]1C[C@H]1C4=C(CC[C@@]13C)C(=O)OC4)[C@@H]2O | – | 46.8 nM (active)
Cc1cccc(C)c1NC(=O)CN1CCCC1=O | 118% (inactive) | –
CNC(=O)c1ccc(N2C(=S)N(c3ccc(C#N)c(C(F)(F)F)c3)C(=O)C23CCC3)cc1F | 96.2% (inactive) | –
O=C1C=CC[C@@H]2[C@H]3CCCN4CCC[C@@H](CN12)[C@@H]34 | 86% (inactive) | –
C[C@@H](C1CC[C@@]2(O)C3=CC(=O)[C@@H]4C[C@@H](O)[C@@H](O)C[C@]4(C)[C@H]3CC[C@]12C)[C@H](O)CCC(C)(C)O (stereo not given in full) | 104% (inactive) | –
C/C(=C\c1csc(C)n1)[C@@H]1C[C@@H]2O[C@]2(C)CCC[C@H](C)[C@H](O)[C@@H](C)C(=O)C(C)(C)[C@@H](O)CC(=O)O1 | – | 11.8 nM (active)
COC12C(COC(N)=O)C3=C(C(=O)C(C)=C(N)C3=O)N1CC1C2N1C (stereo not given) | 121% (inactive) | –
C#CCN(C)[C@H](C)Cc1ccccc1 | 100% (inactive) | –
COC(=O)[C@]12CCC(C)(C)C[C@H]1[C@H]1C(=O)C=C3[C@@]4(C)C=C(C#N)C(=O)C(C)(C)[C@@H]4CC[C@@]3(C)[C@]1(C)CC2 | – | 2630 nM (active)
C[C@H]1CCC/C=C/C2C[C@H](O)C[C@H]2[C@H](O)/C=C/C(=O)O1 (stereo not given in full) | – | 372 nM (active)
CCCCCCC(C)(C)c1cc(O)c2c(c1)OC(C)(C)C1CC=C(CO)C[C@H]21 (stereo not given in full) | – | 23500 nM (active)
CCCCCC[C@H]1C(=O)O[C@H](C)[C@H](NC(=O)c2cccc(NC=O)c2O)C(=O)O[C@@H](C)[C@@H]1OC(=O)CC(C)C | 95.9% (inactive) | –
COCC1(CO)C(=O)C2CCN1CC2 (stereo not given) | – | 10500 nM (active)
COC(=O)[C@@]12OC[C@]34[C@H]([C@@H](O)[C@@H]1O)[C@@]1(C)CC(=O)C(O)=C(C)[C@@H]1C[C@H]3OC(=O)[C@H](OC(=O)/C=C(\C)C(C)C)[C@@H]24 | – | 5.9 nM (active)
C[C@@H]1O[C@@H](O[C@H]2C[C@@H](O)[C@]3(CO)[C@H]4[C@H](O)C[C@]5(C)[C@@H](C6=CC(=O)OC6)CC[C@]5(O)[C@@H]4CC[C@]3(O)C2)[C@H](O)[C@H](O)[C@H]1O | – | 46.8 nM (active)
COc1cc2cc(c1Cl)N(C)C(=O)C[C@H](OC(=O)C(C)C)[C@]1(C)O[C@@H]1[C@H](C)[C@@H]1C[C@@](O)(NC(=O)O1)[C@H](OC)/C=C/C=C(\C)C2 | 17.7% (inactive) | –
